About 8,800 targets were measured; listed, in parts, are those with a hit and a random draw of the rest. About 0.5% of all pairs of compound and target were hits.
Legend:
Assay in all cases: log2 fold change, soluble protein after heating vs DMSO (PISA); higher = thermal stabilisation; K562 lysate, 10 uM; active = over 0.2 and 3.5 SD of the protein, either way, in both replicates (recomputed)
[1] = compound: CN1CC[C@H](c2c(O)cc(O)c3c(=O)cc(-c4ccccc4Cl)oc23)[C@H](O)C1 [alvocidib]
Procedure, shortened: (§1)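 A 30 min treatment with 10 μM compound was applied to crude K562 extract at 1 mg/mL protein in PBS pH 7.4 with 1 mM MgCl2. Heating for 3 min spanned 48°C-58°C, after which aliquots were pooled, adjusted to 0.5% NP-40 at 4°C and spun at 21,000xg for 90 min. TMTpro 16plex LC-MS/MS of the supernatant, with channel sums equalised, gave values recorded as log-two fold change in thermal stability against solvent controls, from duplicates.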

[2] = compound: CN1CCc2c(c3ccccc3n2Cc2ccc(C(=O)NO)cc2)C1 [Tubastatin A]
Procedure, shortened: as §1

[3] = compound: CNC(=O)C1=CC=CC=C1NC2=NC(=NC=C2Cl)NC3=C(C=C(C=C3)N4CCOCC4)OC
Procedure, shortened: as §1

[4] = compound: CNC(=O)c1ccc(Nc2ncc(C(F)(F)F)c(NCc3nccnc3N(C)S(C)(=O)=O)n2)cc1 [defactinib]
Procedure, shortened: as §1

[5] = compound: CNc1nc(-c2ccc3c(N)n[nH]c3c2)cc(N2C[C@@H](C(=O)NC3CCCCC3)CC[C@H]2C)n1
Procedure, shortened: as §1

[6] = compound: COC(=O)N[C@@H](C)CNc1nccc(-c2cn(C(C)C)nc2-c2cc(Cl)cc(NS(C)(=O)=O)c2F)n1 [encorafenib]
Procedure, shortened: as §1

[7] = compound: COC(=O)[C@H](CCSC)NC(=O)C1=C(C=C(C=C1)NC[C@H](CS)N)C2=CC=CC=C2
Procedure, shortened: as §1

[8] = compound: COc1cc(Nc2ncc3c(n2)-c2ccc(Cl)cc2C(c2c(F)cccc2OC)=NC3)ccc1C(=O)O [alisertib]
Procedure, shortened: as §1

[9] = compound: COc1cc2ncnc(Nc3ccc(F)c(Cl)c3)c2cc1OCCCN1CCOCC1 [gefitinib]
Procedure, shortened: as §1

[10] = compound: COc1cc2nc(-c3cc(F)ccc3O)nc(N[C@@H]3CNC[C@H]3C(C)(C)O)c2cc1OC
Procedure, shortened: as §1

Measured: log2 fold change

ZSWIM8 isoform 4 (UniProt A7E2V4)
Chain of UniProt A7E2V4 (A7E2V4 whole entry, looked up): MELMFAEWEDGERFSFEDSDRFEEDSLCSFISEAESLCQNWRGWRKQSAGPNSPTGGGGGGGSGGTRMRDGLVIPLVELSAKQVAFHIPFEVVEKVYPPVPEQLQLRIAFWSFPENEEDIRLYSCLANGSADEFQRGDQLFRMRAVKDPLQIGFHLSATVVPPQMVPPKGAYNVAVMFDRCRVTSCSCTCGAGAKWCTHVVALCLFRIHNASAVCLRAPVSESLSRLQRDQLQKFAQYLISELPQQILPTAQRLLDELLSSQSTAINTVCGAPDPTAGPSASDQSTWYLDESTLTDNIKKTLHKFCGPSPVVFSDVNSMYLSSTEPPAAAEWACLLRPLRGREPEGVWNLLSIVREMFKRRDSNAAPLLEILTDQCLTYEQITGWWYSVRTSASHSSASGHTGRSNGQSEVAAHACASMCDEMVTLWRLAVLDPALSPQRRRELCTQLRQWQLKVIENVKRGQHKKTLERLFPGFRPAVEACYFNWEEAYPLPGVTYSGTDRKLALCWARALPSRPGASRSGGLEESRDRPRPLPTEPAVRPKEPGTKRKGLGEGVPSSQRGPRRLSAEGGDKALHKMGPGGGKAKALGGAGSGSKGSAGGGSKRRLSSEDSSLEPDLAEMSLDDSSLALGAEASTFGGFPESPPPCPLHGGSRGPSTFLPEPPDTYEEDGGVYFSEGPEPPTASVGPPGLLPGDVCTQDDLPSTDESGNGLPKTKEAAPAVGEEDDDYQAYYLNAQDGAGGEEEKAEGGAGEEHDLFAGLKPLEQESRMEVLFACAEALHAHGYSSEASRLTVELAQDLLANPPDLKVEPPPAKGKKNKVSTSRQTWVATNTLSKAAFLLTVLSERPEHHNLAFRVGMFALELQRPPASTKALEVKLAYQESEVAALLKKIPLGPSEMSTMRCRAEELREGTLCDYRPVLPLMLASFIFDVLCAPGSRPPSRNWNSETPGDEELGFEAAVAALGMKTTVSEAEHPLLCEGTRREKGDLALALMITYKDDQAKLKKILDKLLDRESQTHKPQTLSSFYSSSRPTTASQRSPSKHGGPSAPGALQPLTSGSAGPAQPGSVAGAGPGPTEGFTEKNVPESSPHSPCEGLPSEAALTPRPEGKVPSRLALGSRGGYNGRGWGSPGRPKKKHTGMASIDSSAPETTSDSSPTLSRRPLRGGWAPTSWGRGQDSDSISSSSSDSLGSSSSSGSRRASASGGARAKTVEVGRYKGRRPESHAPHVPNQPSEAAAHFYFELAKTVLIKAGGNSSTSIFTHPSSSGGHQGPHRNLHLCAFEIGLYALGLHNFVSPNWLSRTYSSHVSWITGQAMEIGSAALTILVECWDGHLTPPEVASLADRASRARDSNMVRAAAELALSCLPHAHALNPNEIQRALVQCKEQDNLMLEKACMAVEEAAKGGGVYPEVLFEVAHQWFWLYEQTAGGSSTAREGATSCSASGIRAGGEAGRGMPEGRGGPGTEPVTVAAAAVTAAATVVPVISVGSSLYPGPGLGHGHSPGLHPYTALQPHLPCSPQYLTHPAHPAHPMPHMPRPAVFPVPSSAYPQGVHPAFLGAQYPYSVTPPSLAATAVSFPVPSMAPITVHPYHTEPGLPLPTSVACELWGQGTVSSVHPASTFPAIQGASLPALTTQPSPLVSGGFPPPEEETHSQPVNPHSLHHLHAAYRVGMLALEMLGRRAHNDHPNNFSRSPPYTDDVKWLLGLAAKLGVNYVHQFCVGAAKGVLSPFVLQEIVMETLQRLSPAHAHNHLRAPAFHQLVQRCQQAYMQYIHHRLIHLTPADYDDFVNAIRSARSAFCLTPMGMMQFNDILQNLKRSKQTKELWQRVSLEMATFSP
inactive: [1] 0.078 | [2] 0.149 | [3] -0.171 | [4] 0.088 | [5] -0.226 | [6] 0.035 | [7] -0.071 | [8] -0.034 | [9] -0.073

ZNF146 (UniProt Q15072)
Chain of UniProt Q15072 (Q15072 whole entry, looked up): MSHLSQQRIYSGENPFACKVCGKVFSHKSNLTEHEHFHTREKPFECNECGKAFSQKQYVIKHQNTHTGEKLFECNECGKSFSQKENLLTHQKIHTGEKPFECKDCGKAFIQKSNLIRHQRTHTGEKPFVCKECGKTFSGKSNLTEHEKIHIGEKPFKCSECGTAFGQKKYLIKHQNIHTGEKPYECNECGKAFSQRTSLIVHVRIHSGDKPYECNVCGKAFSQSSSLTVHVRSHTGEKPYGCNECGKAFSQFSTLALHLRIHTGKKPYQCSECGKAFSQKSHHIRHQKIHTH
inactive: [5] 0.12

ZDHHC17 (UniProt Q8IUH5)
Chain of UniProt Q8IUH5 (Q8IUH5 whole entry, looked up): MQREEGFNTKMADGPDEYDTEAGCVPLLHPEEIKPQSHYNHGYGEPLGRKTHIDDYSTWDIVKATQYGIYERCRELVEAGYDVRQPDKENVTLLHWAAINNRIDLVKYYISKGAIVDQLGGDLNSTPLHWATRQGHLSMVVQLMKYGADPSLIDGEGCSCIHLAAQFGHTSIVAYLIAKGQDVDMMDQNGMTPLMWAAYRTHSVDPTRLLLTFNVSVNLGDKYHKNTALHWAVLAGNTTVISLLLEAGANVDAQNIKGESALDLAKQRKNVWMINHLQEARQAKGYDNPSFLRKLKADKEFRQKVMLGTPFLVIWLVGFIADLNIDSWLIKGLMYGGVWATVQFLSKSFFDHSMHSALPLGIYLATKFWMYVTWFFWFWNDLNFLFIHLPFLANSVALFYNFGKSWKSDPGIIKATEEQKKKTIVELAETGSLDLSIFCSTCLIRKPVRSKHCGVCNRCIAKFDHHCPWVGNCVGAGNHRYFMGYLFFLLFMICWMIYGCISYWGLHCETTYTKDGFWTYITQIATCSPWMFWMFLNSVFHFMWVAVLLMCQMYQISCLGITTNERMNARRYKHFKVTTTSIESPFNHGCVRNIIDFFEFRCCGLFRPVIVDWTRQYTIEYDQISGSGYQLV
inactive: [1] -0.44 | [2] 0.074 | [4] -0.053 | [5] -0.04 | [6] -0.044 | [7] 0.183 | [8] 0.037 | [10] -0.032 | [9] 0.24

USP22 (UniProt Q9UPT9)
Chain of UniProt Q9UPT9 (Q9UPT9 whole entry, looked up): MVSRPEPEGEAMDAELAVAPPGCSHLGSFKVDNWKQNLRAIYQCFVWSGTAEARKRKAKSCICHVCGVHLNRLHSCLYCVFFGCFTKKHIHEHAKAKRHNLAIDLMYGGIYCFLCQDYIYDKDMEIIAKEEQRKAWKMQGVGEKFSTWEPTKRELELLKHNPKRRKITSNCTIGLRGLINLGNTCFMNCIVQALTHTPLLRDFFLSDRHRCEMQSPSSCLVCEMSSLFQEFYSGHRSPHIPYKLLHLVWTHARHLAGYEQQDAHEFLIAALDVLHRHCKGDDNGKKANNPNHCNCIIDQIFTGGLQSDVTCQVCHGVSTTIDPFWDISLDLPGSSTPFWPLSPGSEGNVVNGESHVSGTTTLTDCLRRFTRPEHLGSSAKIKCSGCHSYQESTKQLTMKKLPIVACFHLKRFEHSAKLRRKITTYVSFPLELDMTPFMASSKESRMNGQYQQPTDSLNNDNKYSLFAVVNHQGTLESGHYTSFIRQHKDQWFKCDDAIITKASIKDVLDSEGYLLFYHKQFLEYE
inactive: [1] 0.102 | [2] -0.044 | [3] 0.034 | [4] 0.017 | [5] -0.027 | [6] -0.007 | [7] 0.055 | [8] 0.02 | [9] -0.011
